# Test results reported in PubChem BioAssay (EPA / NIEHS).
# The source made the active and inactive calls. The calls were made as follows: active = hit-call score of the fitted dose curve at least 0.9, where 1 is the maximum; inactive = score below 0.9.
# Legend:
# Conditions in all cases: mRNA level, 48 h; actives raise or lower the signal
# [1] = read-out: Bcl-2 (BID) gene, BID (gene 637); assay: LTEA_HepaRG_BID: Life Technologies and Expression Analysis (LTEA) Assay for Bcl-2 (BID) gene using HepaRG (AID 2283476)
# Procedure, shortened: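 Cells are plated, cultured 48 h, switched to serum-free induction medium, then dosed 48 h (100 uM top, half-log steps, 0.5% DMSO). RNA is isolated and BID expression read by qRT-PCR.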
# Caspase-3 (Homo sapiens) = Caspase-3 (Homo sapiens) (UniProt P42574); assay: LTEA_HepaRG_CASP3: Life Technologies and Expression Analysis (LTEA) Assay for cysteine-aspartic acid protease (CASP3) using HepaRG (AID 2283477)
# Procedure, shortened: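 In HepaRG liver cells dosed for 48 h at up to 100 uM (eight-point, duplicate), CASP3 expression changes are scored by qRT-PCR. Activity is fitted in both directions with 0.5% DMSO as baseline.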
# [2] = read-out: Cytochrome P450 (CYP1A2), CYP1A2 (gene 1544); assay: LTEA_HepaRG_CYP1A2: Life Technologies and Expression Analysis (LTEA) Assay for Cytochrome P450 (CYP1A2) using HepaRG (AID 2283479)
# Procedure, shortened: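 Assesses CYP1A2 mRNA in human HepaRG liver cells after 48 h chemical exposure at up to 100 uM. Values come from qRT-PCR with bidirectional curve fitting relative to DMSO.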
# [3] = read-out: cysteine-aspartic acid protease (CASP8), CASP8 (gene 841); assay: LTEA_HepaRG_CASP8: Life Technologies and Expression Analysis (LTEA) Assay for cysteine-aspartic acid protease (CASP8) using HepaRG (AID 2283480)
# Procedure, shortened: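 qRT-PCR readout of CASP8 mRNA, normalized to three housekeeping genes, after 48 h chemical exposure of HepaRG cells; 8-point half-log series, top 100 uM, 0.5% DMSO vehicle. Bidirectional curve fitting against DMSO baseline.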
# [4] = read-out: Cytochrome P450 (CYP2B6), CYP2B6 (gene 1555); assay: LTEA_HepaRG_CYP2B6: Life Technologies and Expression Analysis (LTEA) Assay for Cytochrome P450 (CYP2B6) using HepaRG (AID 2283481)
# Procedure, shortened: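 Using 48 h treatment of HepaRG cells in serum-free induction medium, concentrations spanned half-log steps from 100 uM in 0.5% DMSO vehicle. CYP2B6 mRNA induction or loss is scored by qRT-PCR against DMSO.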
# [5] = read-out: Cytochrome P450 2C19 (Homo sapiens) (UniProt P33261); assay: LTEA_HepaRG_CYP2C19: Life Technologies and Expression Analysis (LTEA) Assay for CYP2C19 using HepaRG (AID 2283482)
# Procedure, shortened: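 Human HepaRG liver cells received test chemicals for 48 h (highest 100 uM, half-log dilutions in 0.5% DMSO). CYP2C19 mRNA induction or loss is read by multiplexed qRT-PCR and fitted in both directions versus vehicle.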
# CYP2C8 (gene 1558) = assay: LTEA_HepaRG_CYP2C8: Life Technologies and Expression Analysis (LTEA) Assay for CYP2C8 using HepaRG (AID 2283483)
# Procedure, shortened: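 HepaRG (human liver line), 48 h chemical exposure, 8-pt half-log series from 100 uM, 0.5% DMSO vehicle. Readout: CYP2C8 transcript by qRT-PCR, housekeeping-normalized. Bidirectional fit vs DMSO baseline.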
# CYP2C9 (gene 1559) = assay: LTEA_HepaRG_CYP2C9: Life Technologies and Expression Analysis (LTEA) Assay for CYP2C9 using HepaRG (AID 2283484)
# Procedure, shortened: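 HepaRG, 48 h dosing, 8-pt half-log series, top 100 uM, 0.5% DMSO vehicle. Read-out: CYP2C9 transcript by TaqMan qRT-PCR, housekeeping-normalized (ACTB/GAPDH/POLR2A). Gain or loss fitted vs DMSO baseline.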
# CYP2E1 (gene 1571) = assay: LTEA_HepaRG_CYP2E1: Life Technologies and Expression Analysis (LTEA) Assay for CYP2E1 using HepaRG (AID 2283485)
# Procedure, shortened: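 Readout is qRT-PCR of CYP2E1 mRNA, normalized to three housekeeping genes and fitted bidirectionally against 0.5% DMSO. HepaRG cells were dosed 48 h at eight concentrations, highest 100 uM with half-log dilutions.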
# CYP4A11 (gene 1579) = assay: LTEA_HepaRG_CYP4A11: Life Technologies and Expression Analysis (LTEA) Assay for CYP4A11 using HepaRG (AID 2283486)
# Procedure, shortened: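 Readout is CYP4A11 mRNA induction or suppression (qRT-PCR, ACTB/GAPDH/POLR2A normalization) in human HepaRG cells after 48 h chemical treatment, concentrations to 100 uM in 0.5% DMSO, fitted bidirectionally against vehicle.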
# [6] = read-out: DNA damage-inducible transcript 3 (DDIT3), DDIT3 (gene 1649); assay: LTEA_HepaRG_DDIT3: Life Technologies and Expression Analysis (LTEA) Assay for DNA damage-inducible transcript 3 (DDIT3) using HepaRG (AID 2283488)
# Procedure, shortened: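 Cells are human HepaRG liver cells treated for 48 h with eight half-log concentrations up to 100 uM in 0.5% DMSO. Transcript levels come from qRT-PCR normalized to three housekeeping genes, with activity fitted in both directions relative to vehicle.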
# [7] = read-out: Pro-epidermal growth factor (Homo sapiens) (UniProt P01133); assay: LTEA_HepaRG_EGF: Life Technologies and Expression Analysis (LTEA) Assay for Epidermal growth factor (EGF) using HepaRG (AID 2283489)
# Procedure, shortened: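 EGF expression changes in human HepaRG cells are scored by bidirectional fitting relative to 0.5% DMSO controls. Chemicals are tested at eight half-log concentrations up to 100 uM for 48 h in serum-free induction medium.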
# [8] = read-out: Early growth response protein 1 (EGR1) transcription factor, EGR1 (gene 1958); assay: LTEA_HepaRG_EGR1: Life Technologies and Expression Analysis (LTEA) Assay for Early growth response protein 1 (EGR1) transcription factor using HepaRG (AID 2283490)
# Procedure, shortened: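 HepaRG, 48 h exposure, 8-pt half-log series from 100 uM, 0.5% DMSO vehicle; EGR1 transcript by TaqMan qRT-PCR (Fluidigm array), housekeeping-normalized; bidirectional fit relative to DMSO baseline.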
# [9] = read-out: Ezrin (EZR), EZR (gene 7430); assay: LTEA_HepaRG_EZR: Life Technologies and Expression Analysis (LTEA) Assay for Ezrin (EZR) using HepaRG (AID 2283491)
# Procedure, shortened: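 Read-out is EZR transcript level by qRT-PCR, normalized to three housekeeping genes and fitted bidirectionally against the DMSO control. Human HepaRG cells received test chemicals for 48 h at eight half-log concentrations up to 100 uM in 0.5% DMSO.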
# [10] = read-out: Cytochrome P450 3A7 (Homo sapiens) (UniProt P24462); assay: LTEA_HepaRG_CYP3A7: Life Technologies and Expression Analysis (LTEA) Assay for CYP3A7 using HepaRG (AID 2283492)
# Procedure, shortened: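 Cells were thawed, plated, cultured 48 h, then treated for a further 48 h with chemicals (eight-point half-log series from 100 uM, 0.5% DMSO). RNA was isolated and CYP3A7 expression quantified by qRT-PCR normalised to ACTB, GAPDH and POLR2A.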
# CYP3A5 (gene 1577) = assay: LTEA_HepaRG_CYP3A5: Life Technologies and Expression Analysis (LTEA) Assay for CYP3A5 using HepaRG (AID 2283493)
# Procedure, shortened: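 Human HepaRG hepatic cells receive 48 h chemical treatment at eight concentrations (half-log steps from 100 uM) in 0.5% DMSO. Expression of CYP3A5 is quantified by Fluidigm qRT-PCR and normalized to three reference genes.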
# [11] = read-out: Fatty Acid-Binding Protein 1 (FABP1), FABP1 (gene 2168); assay: LTEA_HepaRG_FABP1: Life Technologies and Expression Analysis (LTEA) Assay for Fatty Acid-Binding Protein 1 (FABP1) using HepaRG (AID 2283494)
# Procedure, shortened: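 qRT-PCR readout of FABP1 transcript (normalized to three housekeeping genes) after 48 h chemical exposure of HepaRG cells; eight concentrations, half-log steps, max 100 uM, 0.5% DMSO vehicle; gain or loss fitted relative to DMSO baseline.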
# [12] = read-out: Cytochrome P450 4A22 (Homo sapiens) (UniProt Q5TCH4); assay: LTEA_HepaRG_CYP4A22: Life Technologies and Expression Analysis (LTEA) Assay for Cytochrome P450 4A22 (CYP4A22) using HepaRG (AID 2283495)
# Procedure, shortened: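 Cryopreserved HepaRG cells, plated and cultured 48 h, then switched to serum-free induction medium and treated 48 h (duplicates, up to 100 uM, half-log steps, 0.5% DMSO). Expression change of CYP4A22 was fitted bidirectionally against vehicle.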
# [13] = read-out: Cytochrome P450 3A4 (Homo sapiens) (UniProt P08684); assay: LTEA_HepaRG_CYP3A4: Life Technologies and Expression Analysis (LTEA) Assay for CYP3A4 using HepaRG (AID 2283487)
# Procedure, shortened: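 HepaRG, 48 h exposure, 8-pt CRC from 100 uM (half-log), 0.5% DMSO, duplicates; serum-free induction medium. Readout: CYP3A4 mRNA, qRT-PCR, ACTB/GAPDH/POLR2A normalization. Bidirectional fit vs DMSO.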
# Sequence of Cytochrome P450 2C19 (Homo sapiens) (P33261 whole entry, looked up): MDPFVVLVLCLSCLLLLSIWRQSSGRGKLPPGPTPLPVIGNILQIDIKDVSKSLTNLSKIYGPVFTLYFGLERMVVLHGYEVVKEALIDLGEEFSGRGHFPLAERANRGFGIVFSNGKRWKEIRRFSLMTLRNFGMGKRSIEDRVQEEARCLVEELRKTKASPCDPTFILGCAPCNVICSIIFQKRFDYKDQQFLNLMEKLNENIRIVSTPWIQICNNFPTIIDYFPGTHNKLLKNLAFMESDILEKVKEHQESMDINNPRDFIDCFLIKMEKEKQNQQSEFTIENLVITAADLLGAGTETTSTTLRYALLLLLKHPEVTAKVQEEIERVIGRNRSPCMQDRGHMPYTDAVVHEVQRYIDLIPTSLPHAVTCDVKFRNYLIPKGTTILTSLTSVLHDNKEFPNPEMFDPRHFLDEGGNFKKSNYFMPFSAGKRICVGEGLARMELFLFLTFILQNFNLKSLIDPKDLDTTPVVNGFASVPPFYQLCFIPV
# Sequence of Caspase-3 (Homo sapiens) (P42574 whole entry, looked up): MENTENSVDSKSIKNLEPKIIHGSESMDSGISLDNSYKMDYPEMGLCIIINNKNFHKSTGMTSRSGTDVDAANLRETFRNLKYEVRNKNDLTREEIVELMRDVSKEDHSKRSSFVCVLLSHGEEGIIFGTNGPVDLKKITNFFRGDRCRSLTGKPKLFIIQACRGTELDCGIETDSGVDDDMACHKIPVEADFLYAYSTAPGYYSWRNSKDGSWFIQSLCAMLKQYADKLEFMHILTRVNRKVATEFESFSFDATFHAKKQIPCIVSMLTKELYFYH
# Sequence of Cytochrome P450 3A7 (Homo sapiens) (P24462 whole entry, looked up): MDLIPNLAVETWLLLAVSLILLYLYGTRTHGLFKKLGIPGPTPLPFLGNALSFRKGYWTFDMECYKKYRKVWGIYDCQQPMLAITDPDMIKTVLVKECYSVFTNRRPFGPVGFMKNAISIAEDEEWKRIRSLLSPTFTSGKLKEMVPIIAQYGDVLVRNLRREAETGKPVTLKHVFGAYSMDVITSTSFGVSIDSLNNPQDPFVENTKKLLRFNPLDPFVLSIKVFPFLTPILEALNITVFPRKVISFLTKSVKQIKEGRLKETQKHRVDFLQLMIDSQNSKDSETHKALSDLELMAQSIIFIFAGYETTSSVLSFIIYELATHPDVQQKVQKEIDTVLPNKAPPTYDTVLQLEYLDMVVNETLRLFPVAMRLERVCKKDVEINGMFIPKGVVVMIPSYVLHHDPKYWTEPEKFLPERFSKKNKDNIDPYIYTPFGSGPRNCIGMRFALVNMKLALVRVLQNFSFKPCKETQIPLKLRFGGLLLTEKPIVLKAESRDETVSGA
# Sequence of Cytochrome P450 3A4 (Homo sapiens) (P08684 whole entry, looked up): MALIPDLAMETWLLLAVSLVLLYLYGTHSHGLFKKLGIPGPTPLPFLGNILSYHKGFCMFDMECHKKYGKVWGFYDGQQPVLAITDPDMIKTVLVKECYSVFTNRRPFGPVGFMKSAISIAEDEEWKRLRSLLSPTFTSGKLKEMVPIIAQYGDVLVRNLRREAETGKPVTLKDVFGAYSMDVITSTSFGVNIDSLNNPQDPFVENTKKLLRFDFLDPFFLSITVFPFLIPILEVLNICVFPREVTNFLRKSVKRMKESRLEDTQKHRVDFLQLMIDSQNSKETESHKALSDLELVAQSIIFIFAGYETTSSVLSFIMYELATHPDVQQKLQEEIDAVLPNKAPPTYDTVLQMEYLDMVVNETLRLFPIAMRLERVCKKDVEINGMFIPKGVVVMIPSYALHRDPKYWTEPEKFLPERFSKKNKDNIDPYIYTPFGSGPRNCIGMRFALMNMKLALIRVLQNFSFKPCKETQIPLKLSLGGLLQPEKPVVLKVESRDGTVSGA
compound,measurement,setting,value
O=C(NC(=O)c1cc(F)c(F)cc1Cl)Nc1cc(F)ccc1N1CCC(C(=O)O)CC1,outcome,[1],inactive
same,outcome,Caspase-3 (Homo sapiens),inactive
same,outcome,[2],inactive
same,outcome,[3],inactive
same,outcome,[4],inactive
same,outcome,[5],inactive
same,outcome,CYP2C8 (gene 1558),inactive
same,outcome,CYP2C9 (gene 1559),inactive
same,AC50,CYP2E1 (gene 1571),10.3 µM (active)
same,AC50,CYP4A11 (gene 1579),6.34 µM (active)
same,outcome,[6],inactive
same,outcome,[7],inactive
same,outcome,[8],inactive
same,outcome,[9],inactive
same,outcome,[10],inactive
same,outcome,CYP3A5 (gene 1577),inactive
same,outcome,[11],inactive
same,AC50,[12],7.84 µM (active)
NS(=O)(=O)C(F)(F)C(F)(F)C(F)(F)C(F)(F)C(F)(F)C(F)(F)C(F)(F)C(F)(F)F,outcome,[1],inactive
same,AC50,Caspase-3 (Homo sapiens),3.73 µM (active)
same,AC50,[2],5 µM (active)
same,AC50,[3],12.9 µM (active)
same,AC50,[4],9.56 µM (active)
same,AC50,[5],9.68 µM (active)
same,AC50,CYP2C8 (gene 1558),11.1 µM (active)
same,AC50,CYP2C9 (gene 1559),12.7 µM (active)
same,AC50,CYP2E1 (gene 1571),6.73 µM (active)
same,AC50,CYP4A11 (gene 1579),12.6 µM (active)
same,AC50,[6],28.9 µM (active)
same,AC50,[7],8.93 µM (active)
same,AC50,[8],89 µM (active)
same,AC50,[9],11.4 µM (active)
same,AC50,[10],7.34 µM (active)
same,AC50,CYP3A5 (gene 1577),21 µM (active)
same,AC50,[11],9.04 µM (active)
same,AC50,[12],11.1 µM (active)
C=CC(=O)NCNC(=O)C=C,outcome,[1],inactive
same,outcome,Caspase-3 (Homo sapiens),inactive
same,outcome,[2],inactive
same,outcome,[3],inactive
same,outcome,[4],inactive
same,outcome,[5],inactive
same,outcome,CYP2C8 (gene 1558),inactive
same,outcome,CYP2C9 (gene 1559),inactive
same,AC50,CYP2E1 (gene 1571),50 µM (active)
same,outcome,CYP4A11 (gene 1579),inactive
same,outcome,[6],inactive
same,outcome,[7],inactive
same,outcome,[8],inactive
same,outcome,[9],inactive
same,outcome,[10],inactive
same,outcome,CYP3A5 (gene 1577),inactive
same,AC50,[11],50 µM (active)
same,AC50,[12],24.6 µM (active)
CCCCCCCCCC[N+](C)(C)CCCCCCCCCC,outcome,[1],inactive
same,AC50,Caspase-3 (Homo sapiens),75.9 µM (active)
same,outcome,[2],inactive
same,outcome,[3],inactive
same,outcome,[4],inactive
same,outcome,[5],inactive
same,outcome,CYP2C8 (gene 1558),inactive
same,AC50,CYP2C9 (gene 1559),60 µM (active)
same,outcome,CYP2E1 (gene 1571),inactive
same,AC50,CYP4A11 (gene 1579),26.3 µM (active)
same,AC50,[6],74 µM (active)
same,outcome,[7],inactive
same,AC50,[8],94.6 µM (active)
same,AC50,[9],80.9 µM (active)
same,outcome,[10],inactive
same,outcome,CYP3A5 (gene 1577),inactive
same,outcome,[11],inactive
same,AC50,[12],25.5 µM (active)
Cc1ccc(O)c(C)c1,outcome,[1],inactive
same,outcome,Caspase-3 (Homo sapiens),inactive
same,outcome,[2],inactive
same,outcome,[3],inactive
same,outcome,[4],inactive
same,outcome,[5],inactive
same,outcome,CYP2C8 (gene 1558),inactive
same,outcome,CYP2C9 (gene 1559),inactive
same,outcome,CYP2E1 (gene 1571),inactive
same,outcome,CYP4A11 (gene 1579),inactive
same,outcome,[6],inactive
same,outcome,[7],inactive
same,outcome,[8],inactive
same,outcome,[9],inactive
same,outcome,[10],inactive
same,outcome,CYP3A5 (gene 1577),inactive
same,outcome,[11],inactive
same,outcome,[12],inactive
N#Cc1ccc(N(CC(N)=O)CC(F)(F)F)cc1C(F)(F)F,outcome,[1],inactive
same,outcome,Caspase-3 (Homo sapiens),inactive
same,outcome,[2],inactive
same,outcome,[3],inactive
same,AC50,[4],0.159 µM (active)
same,AC50,[5],19.3 µM (active)
same,outcome,CYP2C8 (gene 1558),inactive
same,outcome,CYP2C9 (gene 1559),inactive
same,AC50,CYP2E1 (gene 1571),0.537 µM (active)
same,outcome,CYP4A11 (gene 1579),inactive
same,outcome,[13],inactive
same,outcome,[6],inactive
same,outcome,[7],inactive
same,outcome,[8],inactive
same,outcome,[9],inactive
same,outcome,[10],inactive
same,outcome,CYP3A5 (gene 1577),inactive
same,AC50,[11],2.3 µM (active)
same,outcome,[12],inactive
C[C@]12CCC(=O)C=C1CC[C@@H]1[C@@H]2CC[C@@]2(C)[C@H]1CC[C@]2(C)O,AC50,[1],45.8 µM (active)
same,outcome,Caspase-3 (Homo sapiens),inactive
same,AC50,[2],45.8 µM (active)
same,outcome,[3],inactive
same,AC50,[4],10.8 µM (active)
same,AC50,[5],0.207 µM (active)
same,outcome,CYP2C8 (gene 1558),inactive
same,outcome,CYP2C9 (gene 1559),inactive
same,AC50,CYP2E1 (gene 1571),79.5 µM (active)
same,AC50,CYP4A11 (gene 1579),73.6 µM (active)
same,AC50,[6],80 µM (active)
same,outcome,[7],inactive
same,outcome,[8],inactive
same,outcome,[9],inactive
same,outcome,[10],inactive
same,outcome,CYP3A5 (gene 1577),inactive
same,outcome,[11],inactive
same,AC50,[12],69.8 µM (active)
